# Screening data deposited in PubChem by National Center for Advancing Translational Sciences (NCATS).
# Only some compounds are listed: those with a hit (about 9.4% of all), similar ones and a draw of the others.
# Rab9 promoter act – Rab9 promoter activation. 320,000 compounds, 2.8% hits. Potency, µM (titrated, usually from 9.22 µM), without a hit: at the top dose activation, negative = inhibition, hits mostly activators. Huh7 Rab9 promoter-luciferase reporter, luminescence, 24 h; further: % of control where 0% means no effect; nearly all actives have a fitted effect of over 60% in size
#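 Luminescence read-out: Huh7 cells stably expressing Rab9-luciferase, treated 24 h with compound at 37 °C, then lysed with luciferase reagent for 10 min at ambient before reading.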
# SMN2 splice enh – enhancers of SMN2 splice variant expression | HEK293 SMN2-luciferase splicing reporter, luminescence, 30-36 h | 210,000 compounds, 2.8% hits | AID 1458 | Potency, µM (series often up to 46.1 µM), for inactives: at the highest dose activity change, positive = activation, hits mostly activators; further: % of control where 0% means no effect; nearly all actives have a fitted effect of over 55% in size
#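 HEK293 cells carry an SMN2 […]–luciferase reporter in which exon 7 inclusion puts luciferase in frame. Cells were plated 10-12 h before compound addition, then incubated 30-36 h at 37C. ONE-Glo luminescence was read; sodium butyrate at 4.5 mM final served as control.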
# FLuc modulator – inhibits or activates purified firefly luciferase, miR-21 counter-screen | 360,000 compounds, 6.9% hits | Potency, µM (doses to about 57.5 µM), inactives show at the top dose activity change, negative = inhibition, actives largely listed as inhibitors | purified FLuc, Km substrates, luminescence inhibition;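 further: plate controls were vehicle for no effect and reference inhibitor for full effect; nearly all actives have a fitted effect of over 55% in size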
# Target sequence (P08659 whole entry, looked up): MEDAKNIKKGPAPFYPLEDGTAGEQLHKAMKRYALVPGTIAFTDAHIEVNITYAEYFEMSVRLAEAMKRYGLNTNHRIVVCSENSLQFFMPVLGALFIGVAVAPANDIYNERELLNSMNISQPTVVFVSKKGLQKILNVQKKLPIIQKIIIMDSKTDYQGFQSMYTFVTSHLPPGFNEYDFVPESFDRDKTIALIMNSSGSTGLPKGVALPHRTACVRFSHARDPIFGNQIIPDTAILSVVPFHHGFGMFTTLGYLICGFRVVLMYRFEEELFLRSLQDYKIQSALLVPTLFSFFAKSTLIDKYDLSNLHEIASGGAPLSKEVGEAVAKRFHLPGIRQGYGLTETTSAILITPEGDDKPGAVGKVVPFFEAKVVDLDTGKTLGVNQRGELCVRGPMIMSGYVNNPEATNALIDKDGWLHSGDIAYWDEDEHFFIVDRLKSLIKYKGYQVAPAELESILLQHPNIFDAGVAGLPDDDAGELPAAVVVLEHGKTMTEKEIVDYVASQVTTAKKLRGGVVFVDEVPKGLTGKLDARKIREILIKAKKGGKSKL
#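 Biochemical qHTS of compounds, final roughly 60 µM downward over six points, against 10 nM purified firefly luciferase using Km concentrations of substrates (10 uM D-luciferin, 10 uM ATP) in Tris acetate pH 7.5 buffer; luminescence output.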
# NPC1 promoter act – activators of NPC1 promoter; Potency, µM (highest dose often 9.22 µM), inactives show at the highest dose activation, actives largely listed as activators; Huh7 NPC1 promoter luciferase reporter, 24 h; AID 485313; 320,000 compounds, 2.4% hits; further: % of control where 0% means no effect; nearly all actives have a fitted effect of over 60% in size
#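 NPC1 promoter–luciferase Huh7 cells; 24 h compound; luminescence.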
# ELG1 repair inh – ELG1-dependent DNA repair inhibition. Potency, µM (highest dose often 46.1 µM), for the others: at the highest dose activity change, negative = inhibition, usual class: inhibitors. 330,000 compounds, 2.3% hits. HEK293T ELG1-luciferase reporter, luminescence, 16 h; DNA damage induced by 5-fluorouridine; further: on the % scale 0 is the no-effect control and ±100 the full control effect; nearly all actives have a fitted effect of over 55% in size
#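 Cells (2,000 per well) received 5-fluorouridine plus test compound or DMSO and were incubated 16 hr at 37 °C, 5% CO2. Luciferase activity was read by luminescence 30 min after ONE-Glo addition; signal suppression marked inhibition of damage-induced ELG1 function.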
# ELG1 genotoxic – genotoxicity induction in ELG1-luciferase HEK293T cells | HEK293T ELG1-luciferase reporter, luminescence, 16 h | Potency, µM (titrated, usually from 46 µM), inactives show top-dose activity change, positive = activation, actives largely listed as activators | 330,000 compounds, 1.3% hits | AID 504466; further: % of control where 0% means no effect; nearly all actives have a fitted effect of over 60% in size
#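 ELG1-luciferase HEK293T cells, 2,000/well; compound pinned in; 16 hr, 37 °C, 5% CO2; ONE-Glo, 30 min RT; luminescence on CCD imager.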
# Starred values were filed as active, the others as inactive; ? = inconclusive; . = not tested or not shown; [ ] = dose if it differs, or a comment. The call rests on the fitted dose curve; in most records, active means well fitted curve in the direction sought with a large enough effect; inconclusive means small, poorly fitted or top-dose-only effect, or another doubt; inactive means no such curve, though single readings can be large; an effect the other way counts as inactive or inconclusive. Potency means the concentration at half of the fitted maximal effect.
SMILES,Rab9 promoter act,SMN2 splice enh,FLuc modulator,NPC1 promoter act,ELG1 repair inh,ELG1 genotoxic
CCOC(=O)c1sc(NC(=O)CCN2C(=O)c3cccc([N+](=O)[O-])c3C2=O)c(C(=O)OCC)c1C,-5%,-2%,0%,0%,8%,0%
COCCNC(=O)CSc1cn(CC(=O)N2CCCCCC2)c2ccccc12,.,.,-3%,.,.,.
COc1ccc(C(=O)N/N=C(\C)c2ccccn2)cc1OC,-30%,.,?,-5%,?,?
O=C(Nc1ccc(Cl)cc1Cl)c1cc(S(=O)(=O)NCc2ccc3c(c2)OCO3)ccc1F,.,.,-1%,.,.,.
CCC12CN3CC(C)(CN(C1)C3c1ccc(O)cc1O)C2=O (configuration not stated),.,-7%,2%,.,.,.
O=C(CCS(=O)(=O)c1ccccc1)NC1CCCCC1,?,.,17µM*,25%,?,15µM*
COc1ccc(C(=O)n2nc(C)cc2Nc2ccccc2)cc1,27%,0%,11µM*,15%,?,23µM*
COc1ccc(/C=C2\Oc3cc(OCC(N)=O)ccc3C2=O)cc1OC,7%,.,12µM*,-5%,-4%,3%
O=C(Nc1ccccc1F)C(=Cc1sc(N2CCOCC2)nc1-c1ccccc1)C(=O)Nc1ccccc1F,-2%,-12%,-1%,-13%,8.2µM*,0%
Cc1cccc(N2C(=O)CSC23C(=O)N(Cc2cccc(C(F)(F)F)c2)c2ccccc23)c1 (configuration not stated),.,.,-2%,.,.,.
O=C(O)C(=O)/C(=C\c1ccccc1)c1ccc2ccccc2n1,2%,.,-19%,3%,?,9.2µM*
N/C(=N\OC(=O)COc1ccc2ccccc2c1Br)c1ccccn1,?,?,21µM*,?,?,?
Cc1ccc(NC(=O)NCc2c(-n3cccc3)sc3c2CCCC3)c(Cl)c1,.,.,-13%,.,.,.
CCOC(=O)c1nnn(-c2nc(OC)nc(N3CCCCC3)n2)c1-c1ccccc1,0%,-32%,-1%,2%,18µM*,-8%
N#Cc1nc(-c2ccccc2F)oc1NCCc1ccccc1,21%,-4%,27µM*,21%,?,6%
Cc1ccc(CNC(=O)CN2C(=O)C3(SCC(=O)N3c3cc(C)cc(C)c3)c3ccccc32)cc1 (configuration not stated),.,.,-8%,.,.,.
Cc1nn(-c2ccc(N3CCCC3)nn2)c(C)c1CCC(=O)N1CCN(c2ccccc2)CC1,.,.,-10%,.,.,.
COc1ccc(/C=N/Nc2cc(C)nc(-n3nc(C)cc3C)n2)c(OC)c1,-12%,-102%,17µM*,0%,-1%,?
Cc1nc2ccc(S(=O)(=O)N(C)CC(=O)Nc3ccc(Br)c(C)c3)cc2s1,.,11%,-18%,.,.,.
CCCOc1ccccc1/C=C(\C#N)C(=O)Nc1cccnc1,28%,.,19µM*,8%,?,?
CCOC(=O)CSc1nc2cc(C)ccc2cc1C#N,1.3µM*,14µM*,?,0.71µM*,?,?
CN1C(=O)/C(=C\c2cccc(OCc3ccccc3)c2)SC1=S,1%,.,0%,-3%,10%,1%
CN(Cc1ccco1)c1ncnc2ccc(-c3cccc(Cl)c3)cc12,-1%,.,2%,-3%,.,.
COC(=O)c1sc(-c2ccc(Cl)cc2)cc1NC(=O)c1ccccc1C(=O)O,-1%,.,21µM*,-1%,13%,0%
Oc1ccccc1-c1cc(-c2cccc(F)c2)n[nH]1,14%,?,5.4µM*,-1%,?,?
SMILES,Rab9 promoter act,SMN2 splice enh,FLuc modulator,NPC1 promoter act,ELG1 repair inh,ELG1 genotoxic
O=C(Nc1nc2cc3c(cc2s1)OCCO3)c1ccc(N2C(=O)CCC2=O)cc1,12%,.,?,?,?,5%
Cc1c(/C(O)=C2\C(=O)C(=O)N(CCN(C)C)C2c2cccnc2)cnn1-c1ccccc1 (configuration not stated),3%,9%,2%,2%,?,2%
COc1ccc(-c2cccc(NS(=O)(=O)c3ccc(NC(C)=O)cc3)c2)nn1,.,.,-11%,.,.,.
Cc1ccc(NC(=O)N2CCN(Cc3ccc4c(c3)OCO4)CC2)cc1,-5%,-16%,-7%,5%,-12%,2%
CCCCCC(=O)Nc1nc(C)c(-c2csc(Nc3cc(Cl)ccc3OC)n2)s1,2%,-18%,4%,-6%,-6%,-3%
Cc1c(C(=O)N2CCOCC2)sc2ncnc(N3CCc4ccccc4C3)c12,2%,-3%,?,-2%,12%,1%
Cc1nn(-c2cccc(Cl)c2)nc1C(=O)O,-1%,-5%,?,1%,1%,0%
CCOC(=O)c1noc2ncnc(N3CCN(c4ccccc4OC)CC3)c12,.,.,1%,.,.,.
CCOC(=O)Cc1c(C)nc2cc(-c3ccc(C)cc3)[nH]n2c1=O,27%,?,?,18%,?,?
CC(C)(C)C(=O)N1CCN(c2ccc(NC(=O)c3ccc4c(c3)OCCO4)cc2)CC1,-9%,.,?,-3%,16µM*,-28%
FC(F)Oc1ccc(-n2cc(-c3ccccc3)[n+]3c2CCCCC3)cc1,-1%,.,5%,-2%,16µM*,-12%
COc1cccc(/C=N/NC(=O)CNC(=O)/C=C\c2ccccc2)c1O,-12%,.,11µM*,-6%,0%,18%
CC(C)c1ccc2oc(-c3cc(NC(=O)c4cccnc4)ccc3Cl)nc2c1,.,15%,11µM*,.,.,.
Cc1ccc(-c2nc(C)c(CCNC(=O)c3ccco3)s2)cc1,.,.,17µM*,.,.,.
CCc1cccc(NC(=O)CN2Cc3ccccc3C2=O)c1,.,.,-3%,.,.,.
Cc1nc2cccc([N+](=O)[O-])c2n1CCCN(C)C,.,2%[9.22 µM],.,.,.,.
CC(=O)OC1CC[C@]2(C)C(CC(OC(C)=O)[C@@]3(C)C4=CC(=O)OC(c5ccoc5)[C@]4(C)CCC23)C1(C)C (some centres not stated),.,-59%,.,.,.,.
CC(/C=N/n1c(-c2ccc(C)cc2)n[nH]c1=S)=C\c1ccco1,-3%,13%,1%,0%,3%,5%
CN(Cc1ccc(F)cc1)C(=O)CCc1nnc(-c2ccccc2)o1,?,.,17µM*,?,?,?
CCOC(=O)C1CCN(c2cc3c(cc2NC(=O)c2cc(OC)ccc2Br)n(C)c(=O)n3C)CC1,11%,.,0%,1%,?,-7%
